The supplement of paper PMC10849652
The full data set covers some 7,900 targets. This sample favours those with a hit. About 0.6% of all pairs of compound and target were hits. Values without a mark were called inactive.

Legend:
Assay in all cases: log2 fold change, soluble protein after heating vs DMSO (PISA); higher = thermal stabilisation; K562 cells, 10 uM, 30 min; active = over 0.2 and 3.5 SD of the protein, either way, in both replicates (recomputed)
[1] = compound: CS(=O)(=O)c1ccc(-c2cnc(N)c(C(=O)Nc3ccccc3)n2)cc1
Procedure, shortened: (§1)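 K562 cells at 2×10^6 cells/mL were treated with 10 μM compound for 30 min. Aliquots were heated for 3 min across 48°C-58°C, pooled, and extracted in PBS with 0.5% NP-40 at 4°C; soluble protein was the supernatant after 21,000xg for 90 min. Soluble protein was quantified by TMTpro 16plex LC-MS/MS with channel sums equalised, and reported as log2 fold change in thermal stability against DMSO controls, with values from duplicates.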

[2] = compound: C[C@@H](Oc1cc(-c2cnn(C3CCNCC3)c2)cnc1N)c1c(Cl)ccc(F)c1Cl [crizotinib]
Procedure, shortened: as §1

[3] = compound: C[C@@H]1COCCN1C2=NC(=NC(=C2)C3(CC3)S(=O)(=O)C)C4=C5C=CNC5=CC=C4
Procedure, shortened: as §1

[4] = compound: C[C@H](C1=CC=C(C=C1)C(=O)NC2=C3C=CNC3=NC=C2)N
Procedure, shortened: as §1

[5] = compound: C[C@H](Nc1ncnc2nc[nH]c12)c1cc2cccc(Cl)c2c(=O)n1-c1ccccc1 [duvelisib]
Procedure, shortened: as §1

[6] = compound: Cc1cc(Nc2cc(CN3CCOCC3)c3nc(C)c(Cc4ccc(Cl)cc4F)n3n2)n[nH]1 [gandotinib]
Procedure, shortened: as §1

[7] = compound: Cc1cc(Nc2cc(N3CCN(C)CC3)nc(Sc3ccc(NC(=O)C4CC4)cc3)n2)n[nH]1 [tozasertib]
Procedure, shortened: as §1

[8] = compound: Cc1cc(SCc2sc(-c3ccc(C(F)(F)F)cc3)nc2C)ccc1OCC(=O)O
Procedure, shortened: as §1

[9] = compound: Cc1ccc(-n2nc(C(C)(C)C)cc2NC(=O)Nc2ccc(OCCN3CCOCC3)c3ccccc23)cc1 [doramapimod]
Procedure, shortened: as §1

[10] = compound: Cc1ccc(C(=O)N(CCCN)[C@@H](c2nc3cc(Cl)ccc3c(=O)n2Cc2ccccc2)C(C)C)cc1 [ispinesib]
Procedure, shortened: as §1

[11] = compound: Cc1ccc(NC(=O)c2ccc(CN3CC[C@H](N(C)C)C3)c(C(F)(F)F)c2)cc1Nc1nccc(-c2cncnc2)n1 [bafetinib]
Procedure, shortened: as §1

[12] = compound: Cc1cccc(CC(=O)N2CCc3c2ccc(-c2cn(C)c4ncnc(N)c24)c3F)n1
Procedure, shortened: as §1

[13] = compound: Cc1cn(-c2cc(NC(=O)c3ccc(C)c(Nc4nccc(-c5cccnc5)n4)c3)cc(C(F)(F)F)c2)cn1 [nilotinib]
Procedure, shortened: as §1

[14] = compound: Cc1nc(Nc2n[nH]c3c2CN(C(=O)N[C@H](CN(C)C)c2ccccc2)C3(C)C)c2sccc2n1
Procedure, shortened: as §1

[15] = compound: Cc1nc(Nc2ncc(C(=O)Nc3c(C)cccc3Cl)s2)cc(N2CCN(CCO)CC2)n1 [dasatinib]
Procedure, shortened: as §1

[16] = compound: Cc1ncc(-c2ccnc(Nc3ccc(S(C)(=O)=O)cc3)n2)n1C(C)C
Procedure, shortened: as §1

[17] = compound: Cn1cc(-c2ccc3c(c2)CCN3C(=O)Cc2cccc(C(F)(F)F)c2)c2c(N)ncnc21
Procedure, shortened: as §1

[18] = compound: Cn1cc(-c2ccc3nnc(C(F)(F)c4ccc5ncccc5c4)n3n2)cn1
Procedure, shortened: as §1

[19] = compound: Cn1cncc1[C@@](N)(c1ccc(Cl)cc1)c1ccc2c(c1)c(-c1cccc(Cl)c1)cc(=O)n2C [tipifarnib]
Procedure, shortened: as §1

[20] = compound: FC(F)(F)c1ccc(/C=C/c2nc(COc3ccc(CCCCn4ccnn4)cc3)co2)cc1 [mubritinib]
Procedure, shortened: as §1

UniProt O15182, sequence (O15182 whole entry, looked up): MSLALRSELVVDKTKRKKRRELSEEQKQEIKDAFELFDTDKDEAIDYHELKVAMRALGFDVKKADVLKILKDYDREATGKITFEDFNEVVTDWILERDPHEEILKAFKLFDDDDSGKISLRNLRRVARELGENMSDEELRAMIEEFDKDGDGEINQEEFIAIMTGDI
UniProt O75976, sequence (O75976 whole entry, looked up): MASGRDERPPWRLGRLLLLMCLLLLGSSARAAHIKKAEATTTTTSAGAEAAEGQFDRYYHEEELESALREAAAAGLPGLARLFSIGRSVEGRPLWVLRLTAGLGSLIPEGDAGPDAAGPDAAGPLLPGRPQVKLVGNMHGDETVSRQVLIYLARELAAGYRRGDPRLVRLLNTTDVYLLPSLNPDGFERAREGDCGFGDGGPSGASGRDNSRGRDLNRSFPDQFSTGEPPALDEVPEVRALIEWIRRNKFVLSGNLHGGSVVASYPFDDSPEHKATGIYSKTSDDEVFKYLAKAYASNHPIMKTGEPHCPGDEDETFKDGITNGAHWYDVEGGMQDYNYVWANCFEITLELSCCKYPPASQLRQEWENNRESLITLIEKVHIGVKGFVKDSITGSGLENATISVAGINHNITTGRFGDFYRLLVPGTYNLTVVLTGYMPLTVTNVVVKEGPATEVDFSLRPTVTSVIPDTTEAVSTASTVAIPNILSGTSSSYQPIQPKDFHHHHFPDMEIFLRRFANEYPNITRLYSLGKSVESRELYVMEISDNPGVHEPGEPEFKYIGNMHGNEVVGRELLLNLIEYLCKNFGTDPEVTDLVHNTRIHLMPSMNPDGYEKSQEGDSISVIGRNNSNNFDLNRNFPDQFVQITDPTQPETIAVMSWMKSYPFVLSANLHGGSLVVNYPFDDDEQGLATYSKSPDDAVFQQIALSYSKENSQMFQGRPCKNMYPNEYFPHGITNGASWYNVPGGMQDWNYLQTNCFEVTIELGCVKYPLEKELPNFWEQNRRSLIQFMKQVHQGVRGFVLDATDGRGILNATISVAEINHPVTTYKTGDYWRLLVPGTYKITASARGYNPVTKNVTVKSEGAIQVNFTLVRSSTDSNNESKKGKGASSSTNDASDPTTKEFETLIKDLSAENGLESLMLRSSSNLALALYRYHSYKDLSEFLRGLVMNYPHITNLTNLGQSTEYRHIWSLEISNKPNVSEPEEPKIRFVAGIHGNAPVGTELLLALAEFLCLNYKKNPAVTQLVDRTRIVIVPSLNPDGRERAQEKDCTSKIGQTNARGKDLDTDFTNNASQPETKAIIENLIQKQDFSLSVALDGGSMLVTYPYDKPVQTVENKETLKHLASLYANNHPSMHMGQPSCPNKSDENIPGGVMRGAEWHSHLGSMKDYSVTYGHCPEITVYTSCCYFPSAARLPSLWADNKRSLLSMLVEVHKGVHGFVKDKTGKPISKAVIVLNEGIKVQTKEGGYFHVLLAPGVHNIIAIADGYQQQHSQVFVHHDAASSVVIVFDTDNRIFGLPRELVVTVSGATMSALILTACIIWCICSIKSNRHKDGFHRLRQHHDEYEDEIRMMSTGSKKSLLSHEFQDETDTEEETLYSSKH
UniProt Q96CF2, sequence (Q96CF2 whole entry, looked up): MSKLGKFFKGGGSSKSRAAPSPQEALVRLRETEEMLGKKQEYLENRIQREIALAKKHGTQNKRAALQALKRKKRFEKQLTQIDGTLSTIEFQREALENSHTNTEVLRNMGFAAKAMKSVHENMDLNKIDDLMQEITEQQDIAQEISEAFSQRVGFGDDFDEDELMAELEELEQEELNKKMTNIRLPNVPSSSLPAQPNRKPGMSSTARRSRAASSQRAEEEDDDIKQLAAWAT
UniProt Q9BSQ5, sequence (Q9BSQ5 whole entry, looked up): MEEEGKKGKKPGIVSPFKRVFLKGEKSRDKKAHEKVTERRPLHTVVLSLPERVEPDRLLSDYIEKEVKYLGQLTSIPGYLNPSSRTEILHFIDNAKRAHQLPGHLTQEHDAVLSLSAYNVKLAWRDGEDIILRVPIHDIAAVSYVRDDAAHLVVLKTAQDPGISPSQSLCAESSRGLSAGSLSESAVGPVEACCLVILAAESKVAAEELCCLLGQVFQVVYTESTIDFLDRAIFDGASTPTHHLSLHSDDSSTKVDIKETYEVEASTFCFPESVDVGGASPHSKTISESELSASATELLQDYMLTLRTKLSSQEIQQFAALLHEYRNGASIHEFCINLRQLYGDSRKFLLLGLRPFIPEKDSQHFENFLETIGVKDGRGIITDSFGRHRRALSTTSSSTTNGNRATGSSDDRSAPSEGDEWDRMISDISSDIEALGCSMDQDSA
UniProt P0C0L4, sequence (P0C0L4 whole entry, looked up): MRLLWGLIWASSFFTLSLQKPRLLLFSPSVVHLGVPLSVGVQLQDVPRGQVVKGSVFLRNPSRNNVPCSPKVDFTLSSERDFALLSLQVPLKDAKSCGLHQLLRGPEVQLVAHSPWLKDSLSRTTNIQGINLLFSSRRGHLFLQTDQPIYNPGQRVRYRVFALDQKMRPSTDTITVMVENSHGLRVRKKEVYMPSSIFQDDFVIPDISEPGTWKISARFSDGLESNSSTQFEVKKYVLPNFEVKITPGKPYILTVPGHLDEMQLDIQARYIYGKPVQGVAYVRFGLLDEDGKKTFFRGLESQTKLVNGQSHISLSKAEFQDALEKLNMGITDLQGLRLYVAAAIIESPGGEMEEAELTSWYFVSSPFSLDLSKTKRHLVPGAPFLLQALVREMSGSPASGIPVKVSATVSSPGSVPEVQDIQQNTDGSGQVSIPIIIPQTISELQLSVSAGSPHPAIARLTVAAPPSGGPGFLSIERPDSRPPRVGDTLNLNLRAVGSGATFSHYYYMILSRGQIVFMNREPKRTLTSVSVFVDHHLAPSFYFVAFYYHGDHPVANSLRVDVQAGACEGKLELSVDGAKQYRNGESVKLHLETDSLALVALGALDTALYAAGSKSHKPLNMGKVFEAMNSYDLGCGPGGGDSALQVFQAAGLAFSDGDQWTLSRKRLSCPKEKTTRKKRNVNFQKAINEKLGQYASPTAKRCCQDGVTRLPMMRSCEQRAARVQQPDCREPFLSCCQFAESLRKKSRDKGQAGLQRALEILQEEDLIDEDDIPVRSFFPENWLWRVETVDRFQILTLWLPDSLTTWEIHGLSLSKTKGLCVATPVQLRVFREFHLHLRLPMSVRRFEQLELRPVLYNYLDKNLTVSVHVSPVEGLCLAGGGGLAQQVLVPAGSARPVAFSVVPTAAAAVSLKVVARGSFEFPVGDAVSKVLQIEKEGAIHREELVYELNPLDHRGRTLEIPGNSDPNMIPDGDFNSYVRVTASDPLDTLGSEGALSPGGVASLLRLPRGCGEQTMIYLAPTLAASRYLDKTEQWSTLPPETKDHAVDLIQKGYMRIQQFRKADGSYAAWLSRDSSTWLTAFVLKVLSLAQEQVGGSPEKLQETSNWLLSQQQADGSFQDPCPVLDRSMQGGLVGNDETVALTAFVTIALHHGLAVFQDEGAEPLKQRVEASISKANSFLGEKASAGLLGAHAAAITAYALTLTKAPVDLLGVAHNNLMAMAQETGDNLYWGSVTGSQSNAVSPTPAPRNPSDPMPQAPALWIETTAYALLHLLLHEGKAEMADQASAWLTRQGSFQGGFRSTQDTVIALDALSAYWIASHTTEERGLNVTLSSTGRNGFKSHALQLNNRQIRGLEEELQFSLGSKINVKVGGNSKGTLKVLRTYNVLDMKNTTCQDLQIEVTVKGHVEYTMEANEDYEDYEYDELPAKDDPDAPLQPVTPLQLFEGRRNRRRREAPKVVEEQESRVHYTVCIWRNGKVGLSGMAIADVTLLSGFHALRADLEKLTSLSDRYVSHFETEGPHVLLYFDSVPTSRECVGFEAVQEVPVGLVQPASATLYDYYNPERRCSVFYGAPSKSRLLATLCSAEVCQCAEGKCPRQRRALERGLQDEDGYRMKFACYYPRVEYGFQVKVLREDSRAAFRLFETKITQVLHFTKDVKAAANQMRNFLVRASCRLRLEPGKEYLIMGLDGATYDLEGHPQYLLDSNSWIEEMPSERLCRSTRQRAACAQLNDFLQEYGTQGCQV
UniProt Q86X95, sequence (Q86X95 whole entry, looked up): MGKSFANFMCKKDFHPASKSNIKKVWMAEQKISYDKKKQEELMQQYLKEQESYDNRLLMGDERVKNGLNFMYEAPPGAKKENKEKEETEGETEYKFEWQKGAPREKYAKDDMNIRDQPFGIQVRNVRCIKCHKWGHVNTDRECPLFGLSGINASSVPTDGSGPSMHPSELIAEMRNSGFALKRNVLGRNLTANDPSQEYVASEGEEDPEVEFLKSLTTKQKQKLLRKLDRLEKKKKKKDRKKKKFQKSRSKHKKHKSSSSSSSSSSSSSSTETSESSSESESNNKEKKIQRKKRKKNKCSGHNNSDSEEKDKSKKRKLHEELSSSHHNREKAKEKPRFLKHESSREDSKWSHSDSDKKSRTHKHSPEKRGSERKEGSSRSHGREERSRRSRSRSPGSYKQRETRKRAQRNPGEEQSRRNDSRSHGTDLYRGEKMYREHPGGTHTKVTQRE
UniProt P55211, sequence (P55211 whole entry, looked up): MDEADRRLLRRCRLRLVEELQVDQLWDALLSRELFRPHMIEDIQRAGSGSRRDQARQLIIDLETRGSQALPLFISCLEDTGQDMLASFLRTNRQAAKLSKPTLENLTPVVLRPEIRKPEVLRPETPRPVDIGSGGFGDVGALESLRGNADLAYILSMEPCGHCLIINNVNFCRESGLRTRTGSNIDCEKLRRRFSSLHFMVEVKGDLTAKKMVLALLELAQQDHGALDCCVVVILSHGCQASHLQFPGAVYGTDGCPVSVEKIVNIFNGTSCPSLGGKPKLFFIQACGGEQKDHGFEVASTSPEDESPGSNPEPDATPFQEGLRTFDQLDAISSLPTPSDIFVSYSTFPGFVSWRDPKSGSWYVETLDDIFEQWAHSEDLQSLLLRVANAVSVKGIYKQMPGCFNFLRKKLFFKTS

Row | Target | log2 fold change [1] | log2 fold change [2] | log2 fold change [3] | log2 fold change [4] | log2 fold change [5] | log2 fold change [6] | log2 fold change [7] | log2 fold change [8] | log2 fold change [9] | log2 fold change [10] | log2 fold change [11] | log2 fold change [12] | log2 fold change [13] | log2 fold change [14] | log2 fold change [15] | log2 fold change [16] | log2 fold change [17] | log2 fold change [18] | log2 fold change [19] | log2 fold change [20]
1 | CHMP4C (UniProt Q96CF2) | -0.044 | -0.007 | -0.256 | -0.003 | 0.067 | 0.073 | -0.024 | 0.03 | -0.046 | -0.079 | -0.01 | -0.003 | -0.03 | -0.021 | -0.027 | 0 | -0.008 | 0.041 | -0.015 | 0.039
2 | C4A (UniProt P0C0L4) | -0.096 | 0.065 | 0.088 | 0.056 | 0.026 | -0.375 | -0.056 | 0.008 | -0.153 | -0.155 | -0.316 | -0.018 | 0.027 | 0.136 | -0.044 | 0.217 | 0.163 | 0.052 | -0.087 | -0.193
3 | CETN3 (UniProt O15182) | -0.018 | 0.014 | -0.084 | -0.071 | 0.057 | 0.094 | 0.037 | -0.094 | -0.018 | 0 | -0.052 | -0.249 (active) | -0.051 | 0.04 | 0.068 | -0.013 | -0.026 | -0.006 | 0.086 | 0.112
4 | CIR1 (UniProt Q86X95) | -0.039 | 0.03 | -0.187 | 0.544 (active) | -0.114 | 0.295 | 0 | 0.015 | 0.092 | -0.063 | 0.001 | -0.091 |  |  | 0.079 |  | -0.131 | -0.06 | 0.223 | -0.113
5 | CCM2 isoform 2 (UniProt Q9BSQ5) | 0.088 | -0.022 | -0.016 | 0.003 | -0.02 | 0.026 | 0.132 | -0.067 | 0.013 | -0.043 | -0.059 | -0.038 |  |  | -0.003 |  | 0.043 | -0.021 | -0.024 | -0.061
6 | CASP9 (UniProt P55211) | 0.088 | 0.002 | 0.014 | 0.014 | 0.104 | -0.152 | 0.138 | 0.064 | 0.05 | 0.037 |  | 0.037 | -0.013 | -0.136 | -0.075 | 0 | -0.276 | -0.004 | 0.003 | 
7 | CHEK1 (UniProt O14757) | 0.011 | -0.116 | 0.044 | 0.049 | 0.059 | -0.122 | -0.023 | 0.008 | -0.009 | 0.039 | -0.053 | 0.02 | -0.05 | -1.17 (active) | -0.064 | 0.002 | 0.021 | -0.022 | 0.005 | 0.048
8 | CPD (UniProt O75976) | 0 | -0.294 (active) | 0.002 | 0.019 | 0.036 | 0.033 | -0.036 | -0.01 | 0.028 | -0.174 | -0.07 | 0.01 | -0.007 | -0.033 | 0.026 | -0.029 | -0.029 | 0.026 | 0.055 | -0.009
